The structures appear in SMILES notation. Screen size: about 310,000 compounds; about 14,000 (4.5%) showed an effect of 50% or more. Effects have a minus sign here. Many of the other results were omitted from the sample, so strong results are more common in it than they were.
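Further: peak tail current of the secondary pulse compared with the same well before compound.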

This assay deals with human ether-à-go-go-related gene (hERG) potassium channel (human, UniProt Q12809). Put plainly: primary screen, population patch clamp on CHO cells stably expressing hERG; higher = less effect of the substance.
Sequence of human ether-à-go-go-related gene (hERG) potassium channel (Q12809 whole entry, looked up): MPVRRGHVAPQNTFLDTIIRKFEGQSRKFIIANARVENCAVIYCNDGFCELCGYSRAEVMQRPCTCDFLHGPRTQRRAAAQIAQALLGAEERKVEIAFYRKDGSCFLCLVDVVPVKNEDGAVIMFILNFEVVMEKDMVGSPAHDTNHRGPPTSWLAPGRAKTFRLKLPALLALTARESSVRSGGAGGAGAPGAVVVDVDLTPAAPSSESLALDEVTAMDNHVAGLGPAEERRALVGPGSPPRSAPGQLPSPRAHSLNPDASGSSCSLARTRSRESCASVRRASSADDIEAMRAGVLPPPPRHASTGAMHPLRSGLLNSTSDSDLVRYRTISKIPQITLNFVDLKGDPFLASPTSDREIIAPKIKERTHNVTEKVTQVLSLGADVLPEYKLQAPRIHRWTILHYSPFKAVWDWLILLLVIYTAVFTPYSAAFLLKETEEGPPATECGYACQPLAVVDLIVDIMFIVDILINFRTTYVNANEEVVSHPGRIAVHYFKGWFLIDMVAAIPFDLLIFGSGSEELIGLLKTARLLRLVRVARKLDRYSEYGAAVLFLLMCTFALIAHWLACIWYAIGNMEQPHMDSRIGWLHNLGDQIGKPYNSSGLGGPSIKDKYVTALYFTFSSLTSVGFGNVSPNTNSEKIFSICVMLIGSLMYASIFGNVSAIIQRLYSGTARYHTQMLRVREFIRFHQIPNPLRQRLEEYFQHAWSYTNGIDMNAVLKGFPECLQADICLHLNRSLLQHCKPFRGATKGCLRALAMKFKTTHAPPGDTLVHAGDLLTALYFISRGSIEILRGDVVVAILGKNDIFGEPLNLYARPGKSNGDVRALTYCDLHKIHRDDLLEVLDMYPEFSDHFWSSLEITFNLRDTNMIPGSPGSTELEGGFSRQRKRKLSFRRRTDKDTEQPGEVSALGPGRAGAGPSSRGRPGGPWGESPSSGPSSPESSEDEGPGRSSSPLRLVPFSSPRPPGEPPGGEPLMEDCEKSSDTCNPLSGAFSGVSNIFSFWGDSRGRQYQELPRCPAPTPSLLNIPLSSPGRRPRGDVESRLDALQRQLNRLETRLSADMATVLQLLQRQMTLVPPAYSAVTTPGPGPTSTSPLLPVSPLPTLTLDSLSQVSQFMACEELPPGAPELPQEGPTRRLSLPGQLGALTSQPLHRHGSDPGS
Regarding `O=C(OCC(=O)c1c[nH]c2ccccc12)c1cc2ccccc2cc1O`, the “hERG current change (%, negative = inhibition) at 10uM” value stood at 1.38%.
Consider `Cc1ccccc1OCC(O)CN1CCC(C)CC1.Cl` (stereo not shown), for which the “hERG current change (%, negative = inhibition) at 10uM” value is listed as -34.1%.
As to `COc1ccc(CNC(=O)C2CCCN(c3nccc(C)n3)C2)cc1` (stereo not shown), the “hERG current change (%, negative = inhibition) at 10uM” value worked out at -0.849%.
As for `O=C(Cc1noc2ccccc12)Nc1ccccn1`, the “hERG current change (%, negative = inhibition) at 10uM” value is given as 6.57%.
On to `Cc1cc(N2C(=O)c3ccc(C(=O)Nc4ccccc4O)cc3C2=O)no1`, for which the “hERG current change (%, negative = inhibition) at 10uM” value is 14.1%.
With `COc1cccc(C(=O)C2CCCN(C(=O)c3ccccc3Cl)C2)c1` (stereo not shown), the “hERG current change (%, negative = inhibition) at 10uM” value came to 5.15%.
Turning to `COc1cc(-c2nc3cnccn3c2Nc2ccccc2)ccc1O`, the “hERG current change (%, negative = inhibition) at 10uM” value is listed as -0.787%.
To `Cc1cc(C(=O)OCC(=O)c2cccs2)c2ccccc2n1` belongs 24.1%.
In the case of `Cc1ccccc1NC(=S)NC(C)C(c1cccs1)N1CCOCC1` (stereo not shown), the “hERG current change (%, negative = inhibition) at 10uM” value is recorded as 2.05%.
For the molecule `COc1ccc(CCNc2nc(=O)[nH]nc2C)cc1OC`, the “hERG current change (%, negative = inhibition) at 10uM” value is given as 2.35%.
As to `C=CCn1c(SCC(=O)NCc2ccco2)nnc1-c1ccc2ccccc2n1`, the “hERG current change (%, negative = inhibition) at 10uM” value is given as -28.2%.
With `CC(NC(=O)/C(C#N)=C/c1ccc(Cl)c([N+](=O)[O-])c1)c1ccccc1` (stereo not shown) the figure was 4.7%; with `O=C(c1ccc(Cl)c(S(=O)(=O)N2CCCCC2)c1)N1CCCC1`, -7.02%.
`Cc1ccc2c(c1)C1CN(C)CCC1N2C(=O)CCCN1C(=O)c2cccc3cccc(c23)C1=O` (stereo not shown): the “hERG current change (%, negative = inhibition) at 10uM” value was -57.4%.
For `O=C1C=C(NNC(=O)c2ccncc2)CC(c2ccccc2)C1` (stereo not shown), the “hERG current change (%, negative = inhibition) at 10uM” value was -1.64%.
With `Cc1oc(-c2ccc(Cl)cc2)nc1CN1CCCC(C(=O)N2CCN(C(=O)c3ccco3)CC2)C1` (stereo not shown), the “hERG current change (%, negative = inhibition) at 10uM” value is reported as -89.5%.
Turning to `NC(=O)c1ccc(SCC(=O)OCC(=O)N2CCN(C(=O)c3ccco3)CC2)c([N+](=O)[O-])c1`, the “hERG current change (%, negative = inhibition) at 10uM” value is recorded as 23.3%.
With `Cc1ccc(NC(=O)C2CCCN(C(=O)c3ccc(Cl)cc3)C2)cc1C` (stereo not shown), the “hERG current change (%, negative = inhibition) at 10uM” value is -19.6%.
As to `O=C1CN(C(=O)CSc2nc3ccccc3c(=O)n2CCCN2CCOCC2)c2ccccc2N1`, the “hERG current change (%, negative = inhibition) at 10uM” value is -19.7%.
For `COC(=O)C(=O)/C=C(\O)c1c(C)cc(C)cc1C`, the “hERG current change (%, negative = inhibition) at 10uM” value is 14.9%.
With `CC1(C(=O)NC2CCCCC2)CCC(=O)N1Cc1cccs1` (stereo not shown) the figure was -0.227%; with `COc1cc(SC)ccc1C(=O)N1CCCCCC1`, 17.3%; with `O=Cc1cn(CCC(=O)O)nc1-c1cccc2ccccc12`, 13.5%.
Turning to `CCOC(=O)c1ccc(NC(=S)Nc2ccc3[nH]c(=O)[nH]c3c2)cc1`, the “hERG current change (%, negative = inhibition) at 10uM” value is recorded as 1.23%.
Turning to `CCc1nnc(NC(=O)CCC(=O)NC2CCCC2)s1`, the “hERG current change (%, negative = inhibition) at 10uM” value is -3.36%.
Consider `CC(=O)NCCC(=O)N1CCCC(C(=O)c2ccc3c4c(cccc24)CC3)C1` (stereo not shown), for which the “hERG current change (%, negative = inhibition) at 10uM” value is given as -18.5%.
Regarding `CCC(Sc1nnc(-c2ccc(C)c(Cl)c2)n1CC)C(=O)Nc1nccs1` (stereo not shown), the “hERG current change (%, negative = inhibition) at 10uM” value is -20.6%.
Regarding `Cc1cccc(N2CCN(C(=S)NCCc3ccccc3)CC2)c1C`, the “hERG current change (%, negative = inhibition) at 10uM” value is reported as -5.03%.
As for `Cc1ccc(C(=O)N2CCN(c3ccccn3)CC2)cc1[N+](=O)[O-]`, the “hERG current change (%, negative = inhibition) at 10uM” value is on record as 9.02%.
As to `CCCC(O)(c1ccc(OC)cc1)C(CN(C)C)c1ccccc1` (stereo not shown), the “hERG current change (%, negative = inhibition) at 10uM” value was -4.69%.
For `CCOC(=O)N1CCN(CC(=O)Nc2ccc(C)cc2)CC1`, the “hERG current change (%, negative = inhibition) at 10uM” value is reported as -63.2%.
Consider `CC1CCCCN1C(=O)c1ccc(COc2ccc([N+](=O)[O-])cc2)o1` (stereo not shown), for which the “hERG current change (%, negative = inhibition) at 10uM” value is -69.9%.
With `O=C1N(Cc2cccnc2)C[C@@H]2C[C@@H](c3ccc(C(F)(F)F)cc3)N3CCC[C@@]123`, the “hERG current change (%, negative = inhibition) at 10uM” value is reported as -53.9%.
Consider `CC(C)c1ccc(N(C(=O)c2csnn2)C(C(=O)NC(C)(C)C)c2ccncc2)cc1` (stereo not shown), for which the “hERG current change (%, negative = inhibition) at 10uM” value was -42.8%.
For the molecule `CCOc1ccc(S(=O)(=O)N2CCN(CC)CC2)cc1NC(=O)c1ccccc1F`, the “hERG current change (%, negative = inhibition) at 10uM” value is given as -16.6%.
As to `COc1ccc(C(=O)N2CCN(c3ccc(F)cc3)CC2)cc1S(=O)(=O)NC1CC1`, the “hERG current change (%, negative = inhibition) at 10uM” value is -59.2%.
With `Cc1ccc(C)c(N2N=C(C(=O)Nc3ccccc3N3CCCC3)CCC2=O)c1` the figure was 3.97%; with `O=C(CSc1ccc(-c2ccc(Br)cc2)nn1)N1CCOCC1`, -18.7%; with `OCCC1CN(Cc2ccc(F)cc2)CCN1CCCc1ccccc1` (stereo not shown), -68.2%.
For `CN(CCc1ccccc1)C1CCCN(S(=O)(=O)CC(F)(F)F)C1` (stereo not shown), the “hERG current change (%, negative = inhibition) at 10uM” value was -3.61%.
`CCOC(=O)Cn1c(=O)oc2cc(S(=O)(=O)N3CCn4c3nc3ccccc34)ccc21`: the “hERG current change (%, negative = inhibition) at 10uM” value was -56.3%.
Consider `O=C(O)c1nc(-c2ccccc2)n(-c2ccccc2)n1`, for which the “hERG current change (%, negative = inhibition) at 10uM” value is listed as 4.87%.
Consider `CCN1C(=O)C(CC(=O)Nc2ccc(OC)cc2)N(CCc2ccc(F)cc2)C1=S` (stereo not shown), for which the “hERG current change (%, negative = inhibition) at 10uM” value is reported as -6.48%.
Consider `CCCCn1c(SCC(=O)OCC)nc2c1c(=O)[nH]c(=O)n2C`, for which the “hERG current change (%, negative = inhibition) at 10uM” value is -41.9%.
For the molecule `CC(=O)N1CCN(S(=O)(=O)c2cccc(C(=O)NCCc3ccc(Cl)cc3)c2)CC1`, the “hERG current change (%, negative = inhibition) at 10uM” value turned out to be -12.1%.
As to `Cc1cc(C)c(C#N)c(SCc2ccccc2)n1`, the “hERG current change (%, negative = inhibition) at 10uM” value is 11.2%.
`c1ccc2c(c1)CCN(Cc1nnnn1Cc1ccc3c(c1)OCO3)C2`: the “hERG current change (%, negative = inhibition) at 10uM” value amounted to -3.1%.
Turning to `C/C(=N\NC(=O)CN1CCN(S(=O)(=O)c2ccc(C)cc2)CC1)c1cccnc1`, the “hERG current change (%, negative = inhibition) at 10uM” value is listed as -46.9%.
To `CCOC(=O)CN(C(=O)CNC(=O)c1ccco1)C(C(=O)NC1CCCCC1)c1cccnc1` (stereo not shown) belongs 12.2%; to `COc1ccc(C(=O)NC2CC2)cc1OC1CCN(Cc2ccccc2)CC1`, -81.6%.
In the case of `CCOC(=O)c1sc(Nc2ccc(Br)cc2)nc1C`, the “hERG current change (%, negative = inhibition) at 10uM” value is 13.7%.
Consider `Cc1ccc2[nH]c(O)c(N=NC(=O)C3CC3c3ccccc3)c2c1Br` (stereo not shown), for which the “hERG current change (%, negative = inhibition) at 10uM” value is recorded as -55.7%.
`CC(C(=O)NC1CCCc2ccccc21)N1CCN(Cc2ccc3c(c2)OCO3)CC1` (stereo not shown): the “hERG current change (%, negative = inhibition) at 10uM” value is recorded as -51.9%.
Regarding `OCC1(CCc2ccccc2)CCN(Cc2ccccc2Cl)CC1`, the “hERG current change (%, negative = inhibition) at 10uM” value is given as -86%.
Turning to `O=C(c1cccc2ccccc12)N1CCN=C1SCc1ccc([N+](=O)[O-])cc1`, the “hERG current change (%, negative = inhibition) at 10uM” value came out at -10.7%.
For `CC(=O)Oc1ccc2oc(-c3ccccc3)c(C(N)=O)c2c1`, the “hERG current change (%, negative = inhibition) at 10uM” value is -14.1%.
With `Cc1c(CCO)c(=O)n(C)n1C(=O)c1ccc(F)cc1` the figure was 2.6%; with `CC1CCc2cc(F)cc3c(O)c(C(=O)NCC4CCCO4)c(=O)n1c23` (stereo not shown), -13.4%; with `CC(C)(O)CC[C@@H](O)[C@](C)(O)C1CC[C@@]2(O)C3=CC(=O)[C@]4(O)C[C@@H](O)[C@@H](O)C[C@]4(C)C3CC[C@]12C` (stereo partly shown), 30.1%.
Consider `CC(C)=CCN1CCN(Cc2ccc(C)s2)CC1CCO` (stereo not shown), for which the “hERG current change (%, negative = inhibition) at 10uM” value is -16.1%.
As for `Cc1ccc(OCC(O)CNCc2ccc(F)cc2)cc1` (stereo not shown), the “hERG current change (%, negative = inhibition) at 10uM” value is recorded as -40.5%.
`Cc1ccc(OCCCCNC(C)(C)C)c([N+](=O)[O-])c1.O=C(O)C(=O)O`: the “hERG current change (%, negative = inhibition) at 10uM” value is given as -4.42%.
Take `COc1ccc(OC)c(N(CC(=O)Nc2ccc3c(c2)OCCO3)S(C)(=O)=O)c1`: the “hERG current change (%, negative = inhibition) at 10uM” value is reported as 9.64%.
`CCCNC(=O)CN(Cc1ccccc1F)S(=O)(=O)c1ccc(C)cc1`: the “hERG current change (%, negative = inhibition) at 10uM” value is on record as -6.17%.
Consider `COc1ccc(N2CCN(C(=O)C3CCCN3S(=O)(=O)c3cccc4nsnc34)CC2)cc1` (stereo not shown), for which the “hERG current change (%, negative = inhibition) at 10uM” value was -30.6%.
To `CCC(C(=O)NCCc1ccccc1OC)n1nc(C)c2c(C)n(-c3ccccc3)nc2c1=O` (stereo not shown) belongs -30%; to `O=C(NC1CC1)c1cc(-c2ccc(Br)cc2)nc2ccccc12`, 0.545%.
To `C=CCn1nc2ccccc2c1OC` belongs 3.76%.
As to `Cc1cc(=O)oc2cc(OCCSCCN3CCCCC3)ccc12`, the “hERG current change (%, negative = inhibition) at 10uM” value is reported as -16.5%.
With `CC(=O)Nc1ccc(S(=O)(=O)NNC(=O)c2ccc(S(=O)(=O)N3CCCCC3)cc2)cc1` the figure was 6.41%; with `CCOc1ccc(C(=O)N2CCN(c3ccccc3)CC2)cc1OCC`, -32.4%.
In the case of `O=C(Nc1ccccc1-c1ccccc1)c1ccccc1`, the “hERG current change (%, negative = inhibition) at 10uM” value was 13.2%.
With `CCOC(=O)c1c(NC(=S)Nc2ccc(OCC)cc2)sc2c1CCN(C)C2` the figure was -70.4%.
`CCOC(=O)C(C)Sc1nnc(Cc2cc(=O)[nH]c(=O)[nH]2)n1-c1cccc(OC)c1` (stereo not shown): the “hERG current change (%, negative = inhibition) at 10uM” value stood at 0.328%.
Regarding `CC(C)C(NC(=O)c1c(F)cccc1F)C(=O)N1CCN(c2ccccc2F)CC1` (stereo not shown), the “hERG current change (%, negative = inhibition) at 10uM” value is -1.76%.
Take `Cc1ccc(CN2CCN(Cc3cnc(C)s3)CC2CCO)cc1` (stereo not shown): the “hERG current change (%, negative = inhibition) at 10uM” value is listed as -19.4%.
As to `Cc1ccc(S(=O)(=O)N2CCN(c3ccc(N4CCOCC4)nn3)CC2)cc1[N+](=O)[O-]`, the “hERG current change (%, negative = inhibition) at 10uM” value is -4.74%.
To `O=C(CSc1cccc[n+]1[O-])Nc1ccc(C(F)(F)F)cc1[N+](=O)[O-]` belongs 4.31%; to `Cc1ccc(-c2nc(=O)[nH]c3ccccc23)cc1`, -20%; to `CCN1CCN(C(CNS(=O)(=O)c2ccc(Cl)cc2)c2ccccc2)CC1` (stereo not shown), -69.5%.
As for `O=S(=O)(c1cccc(F)c1)N1CCC(CO)(Cc2cccc(F)c2)CC1`, the “hERG current change (%, negative = inhibition) at 10uM” value is reported as -18.2%.
For the molecule `O=C(c1ccc(Cl)cc1)N1CCC2(CC1)OCCO2`, the “hERG current change (%, negative = inhibition) at 10uM” value is 13.2%.
